The list is not random: actives were taken first. Their share in the collection is about 18%.
IL1B secr inh: inflammasome signaling inhibition, IL-1 beta readout. THP-1 LPS/ATP IL-1B secretion, AlphaLISA, 16 h; hits give low values. activity change, % at 57.5 µM. hit rate 4.7% among 360,000. AID 743279; in the data active = activity change below about -50%; inconclusive = mostly about -30% to -49%
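THP-1 cells pretreated 1 hr with compounds (up to 57.5 uM final), then stimulated with LPS (250 ng/mL final) plus ATP (1.25 mM final); secreted IL-1B measured by AlphaLISA after 16 hr, decreased signal indicating inhibition.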
DT40 TDP1 no CPT: qHTS for Inhibitors of human tyrosyl-DNA phosphodiesterase 1 (TDP1): qHTS in cells in absence of CPT | DT40 Tdp1-/- hTDP1 cells, no CPT, ATP luminescence, 48 h | Potency, µM (highest dose often 46.2 µM), most hits filed as inhibitors | hit rate 15% among 420,000 | AID 686978, 2013; note: nearly all actives have a fitted effect of over 55% in size
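Compound effects on proliferation are scored in DT40 Tdp1-/-;hTDP1 cells in the absence of CPT. ATP levels (CellTiter-Glo luminescence) are recorded after a ≥48 hr, 37 °C incubation.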
DT40 TDP1 CPT: growth inhibition of DT40 Tdp1-/-;hTDP1 cells with camptothecin (screen for TDP1 inhibitors). hit rate 12% among 420,000. AID 686979. Potency, µM (titrated, usually from 46.2 µM), most hits filed as inhibitors. chicken DT40 Tdp1-/-;hTDP1 cells + 20 nM CPT, ATP luminescence, 48 h; note: nearly all actives have a fitted effect of over 55% in size
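Chicken DT40 Tdp1-/- cells stably complemented with human TDP1 were seeded at 400 cells/well in medium containing 20 nM camptothecin, exposed to pin-transferred compounds, and grown at 37 °C for at least 48 hr. Viability was read as ATP luminescence.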
HepG2 tox: HepG2 cytotoxicity, counter-screen for TGF-b inhibitors; HepG2 CAGA-GFP viability, ATP luminescence, 18 h; Potency, µM (series often up to 46.1 µM), hits mostly cytotoxic; hit rate 0.76% among 410,000; AID 588856
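CellTiter-Glo luminescence gave cytotoxicity after 18 hours at 37 degrees C. The cells were HepG2 CAGA-GFP in 1% FBS DMEM, stimulated with 500 pg/mL TGF-beta after compound addition. %Activity was normalised to no-cell wells (complete cell-killing) and DMSO (no toxicity), and curves were fitted and classified.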
TGFb SMAD3 inh: blocks TGF-b signaling; hit rate 1.2% among 410,000; HepG2 CAGA-GFP TGF-b/SMAD3 reporter, GFP fluorescence, 18 h; TGF-beta stimulated, 500 pg/mL final; Potency, µM (doses to about 46.1 µM), usual class: inhibitors; note: nearly all actives have a fitted effect of over 65% in size
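HEPG2 CAGA-GFP, 1000 cells/well; 2 h settle, 37 C; cpd via pin tool; TGF-b 500 pg/mL final; 18 h, 37 C; GFP imaging ex488/em500-530; %Activity normalised to -TGF-b and +DMSO controls; CRC fit, curve class.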
TDP1 block: TDP1 (human) enzyme inhibition; Q9NUW8; recombinant TDP1, AlphaScreen DNA substrate cleavage; AID 485290; hit rate 0.28% among 350,000; Potency, µM (series often up to 130 µM), most hits filed as inhibitors; note: nearly all actives have a fitted effect of over 40% in size
Target sequence (Q9NUW8 whole entry, looked up): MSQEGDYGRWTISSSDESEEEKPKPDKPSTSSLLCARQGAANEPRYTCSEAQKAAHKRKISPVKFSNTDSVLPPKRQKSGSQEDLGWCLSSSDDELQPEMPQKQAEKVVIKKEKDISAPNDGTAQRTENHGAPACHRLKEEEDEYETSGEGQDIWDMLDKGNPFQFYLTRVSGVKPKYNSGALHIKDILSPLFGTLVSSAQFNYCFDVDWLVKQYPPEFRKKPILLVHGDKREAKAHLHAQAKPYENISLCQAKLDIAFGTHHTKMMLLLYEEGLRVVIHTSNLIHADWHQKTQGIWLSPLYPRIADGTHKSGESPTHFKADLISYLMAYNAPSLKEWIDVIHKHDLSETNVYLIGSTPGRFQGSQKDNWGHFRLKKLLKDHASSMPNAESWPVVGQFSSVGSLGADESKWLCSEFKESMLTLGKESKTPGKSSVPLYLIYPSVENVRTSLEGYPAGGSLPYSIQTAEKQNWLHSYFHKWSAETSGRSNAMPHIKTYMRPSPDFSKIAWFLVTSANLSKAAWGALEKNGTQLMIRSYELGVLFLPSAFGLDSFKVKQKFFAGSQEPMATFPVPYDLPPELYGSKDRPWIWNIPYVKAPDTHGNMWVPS
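Steps: enzyme plus compound, 15 min RT; add biotin/phosphotyrosine-FITC oligonucleotide (15 nM final), react 5 min; add donor/acceptor beads (10 ug/ml final), 10 min; read AlphaScreen. Tdp1 at 1 nM final.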
A number is an active result; 0 = inactive; ? = inconclusive; - = not tested or not shown; [ ] = dose if it differs, or a comment. Unless noted, calls come from the whole dose curve; as a rule, active = well fitted curve in the direction sought with a large enough effect; inconclusive = small, poorly fitted or top-dose-only effect, or another doubt; inactive = no such curve, though single readings can be large; an effect the other way counts as inactive or inconclusive.

SMILES	IL1B secr inh	DT40 TDP1 no CPT	DT40 TDP1 CPT	HepG2 tox	TGFb SMAD3 inh	TDP1 block
CCN(CCCNC(=O)CNC(=O)c1nn(-c2ccc(OC)cc2OC)c(=O)c2ccccc12)c1cccc(C)c1	0	?	?	0	?	0
COc1ccc(N(Cc2cc3ccccc3[nH]c2=O)C(=O)c2cccc(Cl)c2)cc1	-	23µM	16µM	0	0	0
O=S(=O)(c1ccc(NC(=S)N/N=C/c2ccc(N3CCOCC3)cc2)cc1)N1CCOCC1	0	3.7µM	4.1µM	0	0	0
CC(C)(C)N=C1NN=C(c2ccc(S(=O)(=O)N3CCCCC3)cc2)CS1	0	?	16µM	0	0	0
COc1cc(CNCCc2ccc(S(N)(=O)=O)cc2)ccc1OCC(=O)NC1CCCCC1	0	0	?	0	0	0
Cc1cccc(-n2c(SCC(=O)N(C)C3CCS(=O)(=O)C3)nc3ccccc3c2=O)c1C (stereo not drawn)	0	?	?	0	0	-
COC(=O)C1CCN(S(=O)(=O)c2cc3c4c(c2)CC(=O)N4CCC3)CC1	-	0	0	0	0	0
CC(C)(C)NC(=O)CN1C(=O)NC(c2ccccc2)(c2ccccc2)C1=O	0	0	0	0	0	0
Oc1ccc(CNc2cccnc2)c2cccnc12	-	-	-	-	-	0
NC(N)=NCCCS(=O)(=O)Nc1ccc(Nc2c3ccccc3nc3cc([N+](=O)[O-])ccc23)cc1	0	16.4µM	9.2µM	0	0	-
COc1ccc(Br)cc1CN(C)C(=O)c1cnc(C)cn1	0	0	0	0	0	-
CC(=O)NC(CC(=O)N(Cc1ccccc1)c1cccc(C)c1)c1ccccc1 (stereo not drawn)	0	0	0	0	0	0
O=C(NCCCN1CCC(Cc2ccccc2)CC1)c1ccc(CS(=O)c2ccccc2Cl)o1 (stereo not drawn)	0	20.6µM	23.1µM	0	0	-
O=C1C(=O)c2c(ccc3ccccc23)-c2ccccc21	-87	0.52µM	0.58µM	0	?	-
Cc1c(O)ccc2c(CC(=O)N[C@@H](Cc3c[nH]c4ccccc34)C(=O)O)cc(=O)oc12	0	0	0	0	0	-
CCn1c(SCC(=O)N2CCCCC2C)nc2c1c(=O)n(C)c(=O)n2C (stereo not drawn)	0	0	0	0	0	-
Nc1ccn([C@@H]2O[C@H](C(=O)N[C@H](CO)c3ccccc3)[C@@H](O)[C@H]2O)c(=O)n1	0	0	0	0	0	-
O=C(CN1C(=O)S/C(=C/c2cccs2)C1=O)N1CCCC1	0	0	0	0	0	0
COc1ccc(C2(NC(C)=O)CCN(Cc3cccnc3)CC2)cc1	0	0	0	0	0	-
CCOC(=O)C1(C)NC(c2ccc(OC)cc2OC)C2C(=O)N(CC)C(=O)C21 (stereo not drawn)	0	0	0	0	0	0
CC1CCN(CCc2nc3cc(NC(=O)Nc4ccccc4)ccc3n2C)CC1	0	?	21µM	0	0	0
COc1ccccc1-c1ccc2ncnc(N3CCOCC3)c2c1	-	20.6µM	18.4µM	-	-	-
CO/N=C/NC(=O)NOCc1ncc(C(F)(F)F)cc1Cl	0	0	0	0	0	0
NC(Cc1ccc(C(F)(F)F)cc1)c1csc(Nc2ccccn2)n1 (stereo not drawn)	-77	?	?	0	0	-
CCCOc1cccc(-c2cc(C(=O)N/N=C/c3ccccn3)c3ccccc3n2)c1	-98	9.2µM	12µM	0	?	0
SMILES	IL1B secr inh	DT40 TDP1 no CPT	DT40 TDP1 CPT	HepG2 tox	TGFb SMAD3 inh	TDP1 block
Cc1ccc(CNC(=O)C2CCC(CNS(=O)(=O)c3ccc4c(c3)CCCC(=O)N4)CC2)cc1 (stereo not drawn)	-	0	0	0	?	0
O=C(c1ccc(CNS(=O)(=O)c2ccccc2)cc1)N1CCN(Cc2ccccc2)CC1	0	?	?	0	?	0
O=C(NCCCN1CCN(c2ccc(F)cc2)CC1)c1ccc2nc(Cc3ccccc3)oc2c1	-	20.6µM	13µM	0	11.2µM	0
Cc1ccc(-c2nnc(Nc3cccc(Cl)c3)c3ccccc23)cc1S(=O)(=O)N1CCOCC1	-	4.11µM	16.4µM	0	?	0[12.3 µM]
CC(C)[Si]1(C(C)C)OCC2OC(n3cnc4c(N)ncnc43)C(N)C2O[Si](C(C)C)(C(C)C)O1 (stereo not drawn)	?	11.6µM	13µM	0	?	-
Cc1ccccc1-c1ccc2ncnc(N3CCN(C)CC3)c2c1	-	16µM	?	-	-	-
Cc1ccc(Nc2cc(C(=O)NCc3cccs3)c3ccccc3n2)c(C)c1	-	0	?	0	0	0
COc1cc2nc(N3CCOCC3)nc(NC3CC3)c2cc1OC	-	13µM	13µM	-	-	-
Cc1oc(-c2cccs2)nc1CN1CCN(CC(C)C)C(CCO)C1 (stereo not drawn)	0	?	?	0	0	-
COc1cc(NC(=S)NC(=O)c2ccc(C(C)(C)C)cc2)ccc1NC(=O)c1cccs1	0	18µM	?	0	0	0
COc1cc(Br)cc(C=Nc2cccc(C(F)(F)F)c2)c1O	-50	?	?	0	?	0
COc1ccc(-c2cc(C(C)=O)c(C)n2CCC(=O)NCc2ccc(C)cc2)cc1	-	?	?	0	?	0
Cc1csc(NC(=O)CCCNC(=O)c2ccc(Cl)cc2)n1	0	0	0	0	0	0
CC(C)(C)CC(=O)OCC(=O)[C@@]12OC(C)(C)O[C@@H]1C[C@H]1[C@@H]3CCC4=CC(=O)C=C[C@]4(C)[C@@]3(F)[C@@H](O)C[C@@]12C	-	0	0	-	-	-
Cc1ccccc1NC(=O)CCN1CCN(Cc2ccccc2)CC1	0	0	0	0	0	0
COc1ccc(S(=O)(=O)Nc2ccc(Cc3ccncc3)cc2)cc1C	?	?	13µM	0	?	0
